NS1 inh: influenza NS1 inhibition; hit rate 0.4% among 270,000; AID 2326; Potency, µM (titrated, usually from 46.1 µM), for the others: at the top dose activity, positive = more growth; calls by dose curve; further: potency means the concentration at half of the fitted maximal effect; actives are rising curves; nearly all actives have a fitted effect of over 50% in size
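OD600 was taken as the measure of yeast growth restored by compound in an NS1-expressing S. cerevisiae strain. Cells had been washed out of glucose medium and diluted 1:100 into galactose -URA medium, pH 6.0.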
Shiga inhibitor: blocks Shiga toxin action in Vero cells; Vero cells, Shiga toxin protein synthesis inhibition reporter; inhibition, % at 38.7 µM; hit rate 9.2% among 290,000; in the data active means inhibition mostly above about 28%, no sharp cut-off; inactive means mostly below about 43%; further: 0% is about no effect
CHX counter: counter-screen for Shiga toxin inhibitors: cycloheximide protein synthesis inhibition | max response, % | cell reporter, cycloheximide protein synthesis inhibition counterscreen | hit rate 12% among 300,000; in the data active means max response mostly above about 13%, no sharp cut-off; inactive means mostly below about 14%; further: read at 38.3 µM for the half of the compounds with a filed dose; 0% is about no effect
Pf growth 48h: P. falciparum growth inhibition at 48 hours (one generation); hit rate 5.9% among 310,000; P. falciparum luciferase growth in erythrocytes, 48 h; AID 504832; Potency, µM (doses to about 28.7 µM), for the others: at the top dose activity change, negative = inhibition, hits mostly inhibitors; further: potency means the concentration at half of the fitted maximal effect; on the % scale 0 is the no-effect control and ±100 the full control effect
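Parasite viability was followed by luminescence of a genomically integrated firefly luciferase. Cultures held 0.1% parasitemia at 2% hematocrit (final), incubated under 5% CO2 at 37 C.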
Sm TGR inh: S. mansoni TGR enzyme inhibition. hit rate 3% among 360,000. Q962Y6. AID 485364. purified TGR, DTNB reduction, TNB absorbance 405 nm. Potency, µM (top dose mostly 114 µM), for the others: at the highest dose activity change, negative = inhibition, actives largely listed as inhibitors; further: potency means the concentration at half of the fitted maximal effect; on the % scale 0 is the no-effect control and ±100 the full control effect; nearly all actives have a fitted effect of over 60% in size
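Kinetic colorimetric format: TGR-catalysed, NADPH-driven DTNB reduction monitored via TNB absorbance. Enzyme dispensed at 20 nM; compound exposure 15 min at room temperature before reaction start.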
Pf growth 96h: P. falciparum growth inhibition at 96 hours | AID 504834 | hit rate 6.9% among 320,000 | Potency, µM (top dose mostly 28.7 µM), inactives show at the highest dose activity change, negative = inhibition, most hits filed as inhibitors | P. falciparum luciferase reporter growth, 96 h; further: potency means the concentration at half of the fitted maximal effect; on the % scale 0 is the no-effect control and ±100 the full control effect
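Two parasite generations (96 h, 37 C, 5% CO2) of compound exposure in infected erythrocytes (0.05% parasitemia, 2% hematocrit). Luciferase-reporter P. falciparum; decreased luminescence indicates inhibited growth, aimed at apicoplast-acting delayed death.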
An asterisk follows results filed as active; i = inactive; ? = inconclusive; / = not tested or not shown. Sampled rows, rich in hits. Any-hit rate of the full collection: about 21%. Unless noted, the call rests on the fitted dose curve; in most records, active means well fitted curve in the direction sought with a large enough effect; inconclusive means small, poorly fitted or top-dose-only effect, or another doubt; inactive means no such curve, though single readings can be large; an effect the other way counts as inactive or inconclusive.

SMILES	NS1 inh	Shiga inhibitor	CHX counter	Pf growth 48h	Sm TGR inh	Pf growth 96h
Cn1c(N=NC(=O)c2ccccc2)c(O)c2ccccc21	-20%	33*	43*	167%	-1%	222%
N#CCCC(CCC#N)(CCC#N)c1cc[n+](CCc2ccccn2)cc1	/	/	/	5%	-8%	57%
Cc1ccc2c(=O)cc(C(=O)Nc3ccc(S(=O)(=O)N4CCCCC4)cc3)oc2c1	/	/	/	/	0%	/
O=c1[nH]c(C2CCN(S(=O)(=O)c3ccc4c(c3)OCCO4)CC2)nc2c1nnn2Cc1cccc(F)c1	22%	21	1	?	-4%	-5%
C=CCn1c(COc2ccccc2)nnc1SCc1ccc(C#N)cc1	-51%	11	-3	-10%	-7%	0.93µM*
COC(=O)c1ccc(NC(=O)c2cc3sccc3n2C)cc1	-4%	122*	40*	48%	20%	6%
Cc1ccc(CC(CC(=O)Nc2cccc(C(F)(F)F)c2)C(=O)O)cc1 (centres undefined)	/	-12	-2	46%	8%	15µM*
CCOC(=O)c1[nH]c2ccc(C)cc2c1N	4%	61*	27*	491%	-20%	i
CCOc1cc(C(=O)NCc2ccco2)cc(OCC)c1OCC	0%	-3	-1	-10%	-1%	?
CCc1nc(Nc2ccccc2)c2nnn(Cc3ccccc3)c2n1	-11%	-14	1	37%	-1%	10µM*
CCOc1ccc(-c2nc3c(c(CC)nn3-c3ccccc3)c3cc(OC)c(OC)cc23)cc1	/	/	/	/	4%	/
O=C1CN(c2ccccc2)C(=S)N1C(=O)c1ccc(Br)cc1	-6%	96*	43*	154%	?	?
O=C(NCc1ccncc1)C(=O)NCC1OCCCN1S(=O)(=O)c1cc(F)ccc1F (centres undefined)	11%	-29	-3	4%	-10%	7%
ClCc1nc2ccccc2c2ccccc12	2%	-13	-4	?	?	?
Cc1ccc(/C=N/NC(=O)CSc2nc3ccccc3s2)o1	14%	25	12*	20%	-22%	32%
O=C(NC(C(=O)c1ccccc1)N1CCOCC1)c1cccs1 (centres undefined)	13%	33*	22*	76%	-18%	12µM*
CCOCCCNC(=O)Cn1nc(C)n2c(cc3cc(C)ccc32)c1=O	/	/	/	/	3%	/
Nc1nnc(SCC(=O)Nc2ccc(N3CCOCC3)c(Cl)c2)s1	11%	34	21*	-1%	2%	-29%
CCOC(=O)Cc1csc(NC(=O)/C=C/c2ccc(Br)o2)n1	-42%	34	27	77%	10µM*	?
CC1CC(=S)Nc2ccccc2N1C(=O)Nc1ccccc1 (centres undefined)	-6%	15	9	3.3µM*	0%	?
CCCN1CCC(=O)N(C(CSc2ccc(Br)cc2)Cc2ccccc2)CC1 (centres undefined)	/	-10	-5	/	/	/
COc1cc(/C=C/c2nc(N)nc(-c3ccccc3O)n2)cc(OC)c1OC	-1%	5	-1	?	-2%	-17%
CC(CCc1ccccc1)NC(=O)C(=O)N1CCOCC1 (centres undefined)	0%	-19	1	1%	-1%	39%
C/C(=N\NC(=O)c1ccccc1)c1c(O)n(Cc2ccccc2)c(=O)[nH]c1=O	-4%	101*	52*	34%	2%	18%
O=C(N/N=C/c1ccco1)c1[nH]ncc1Br	-4%	120*	43*	5%	-14%	-3%
COc1cc2c(cc1OC)CN(C(=O)C(CCSC)NS(=O)(=O)c1ccc(C)cc1)CC2 (centres undefined)	-6%	-4	-2	2%	5%	?
CC(=O)CSc1ccc(-c2nc3ccccc3[nH]2)cn1	-38%	/	16*	75%	-7%	8.3µM*
COc1ccc(Br)cc1S(=O)(=O)n1nc(C)cc1C	5%	-11	-1	-19%	-21%	?
C/C=C(\C)c1nnc(NC(=O)c2ccco2)s1	10%	56*	15*	100%	-3%	5%
Cc1onc(-c2c(F)cccc2Cl)c1C(=O)Nc1nc2c(s1)CCCC2	1%	4	6	?	-11%	24%
